# Results reported in the supplement of paper PMC10477191.
# ± gives the standard deviation of the averaged measurements.
# Test system: Drosophila virilis antennal basiconic sensillum AB9
# Experiment: odor-evoked OSN spike response (post minus pre-stimulus); higher = stronger neuronal excitation
# Details: odor dilution: 10^-4
# Method: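 Single sensillum recordings from antennal basiconic sensilla of D. virilis. A 500 ms pulse of odorant (10^-4 in mineral oil or DMSO) was delivered; the response is the change in spike frequency between the 1 s pre- and post-stimulus windows (spikes/s).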
row,SMILES,odor-evoked OSN spike response
1,CC(C)=O [acetone],93.7 ± 30 spikes/s
